High-throughput results from PubChem.
Mtb MenB inh – inhibitors of Mycobacterium tuberculosis MenB enzyme; MenB enzyme assay, absorbance read-out; inhibition, % (test concentration not listed); 0.43% of 100,000 active; P9WNP5; in the data active = inhibition above about 21%, passing the limit was not always enough
AID504770 – E. coli YBA685 growth inhibition, screen for V. cholerae RctB inhibitors; E. coli YBA685 rctB-dependent plasmid, OD600 growth, 3 h; stronger effect = lower value; z-score (no concentration beside the values); 0.27% of 130,000 active; in the data active = z-score below about -2, passing the limit was not always enough
Polio RdRp inh – inhibitors of poliovirus RNA polymerase binding and polymerization; P03300; poliovirus polymerase elongation, fluorescence polarization; stronger effect = lower value; % elongation, % (compound at 16.7 µg/mL); 0.66% of 150,000 active; in the data active = % elongation below about 90%
Target sequence (P03300 1749-2209 limits assumed): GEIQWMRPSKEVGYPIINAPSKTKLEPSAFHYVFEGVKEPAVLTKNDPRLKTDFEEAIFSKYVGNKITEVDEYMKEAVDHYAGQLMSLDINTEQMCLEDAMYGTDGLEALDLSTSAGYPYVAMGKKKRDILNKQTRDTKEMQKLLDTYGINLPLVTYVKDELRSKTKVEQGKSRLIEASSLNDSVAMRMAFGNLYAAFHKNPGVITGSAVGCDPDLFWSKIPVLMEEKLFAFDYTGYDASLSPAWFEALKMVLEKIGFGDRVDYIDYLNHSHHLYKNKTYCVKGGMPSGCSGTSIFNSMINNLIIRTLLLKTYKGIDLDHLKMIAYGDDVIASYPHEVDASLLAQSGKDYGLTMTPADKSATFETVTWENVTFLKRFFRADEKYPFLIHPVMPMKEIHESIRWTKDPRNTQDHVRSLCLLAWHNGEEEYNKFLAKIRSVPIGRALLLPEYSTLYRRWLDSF
Mtb MbtI inh – inhibitors of Mycobacterium tuberculosis siderophore enzyme MbtI. 0.89% of 100,000 active. inhibition, % (concentration not given with the values). purified MbtI enzyme, fluorescence intensity read-out; in the data active = inhibition mostly above about 56%, no sharp cut-off; inactive = mostly below about 77%
Active calls of the source: *; ! = not confirmed by another sample. Most compounds without a hit are left out; they make up all but 1.4% or so of the library.

Results for O=c1[nH][nH]c(=S)n1CC1CCCO1 (stereo unspecified) ?
Mtb MenB inh: -17.1; AID504770: 0.05; Polio RdRp inh: 95.0; Mtb MbtI inh: 83.2

Results for CC1=C(C)CC2C(=O)N(c3ccc(N4CCOCC4)cc3)C(=O)C2C1 (stereo unspecified) ?
AID504770: 0.75; Polio RdRp inh: 100.0; Mtb MbtI inh: -3.2

How did C=CCN(CC=C)C(=O)C[n+]1cccc(C(N)=O)c1 do in these assays?
Mtb MenB inh: -26.0; AID504770: 0.2; Polio RdRp inh: 101.0; Mtb MbtI inh: 6.0

How did CCN(Cc1nc2ccccc2c(=O)[nH]1)C(=O)Nc1ccc(Cl)cc1 do in these assays?
Mtb MenB inh: -12.8; AID504770: -0.25; Polio RdRp inh: 107.0; Mtb MbtI inh: -2.7

How did CC1=C(C(=O)Nc2cccc(C(=O)N3CCN(C4CCCCC4)CC3)c2)SCCO1 do in these assays?
Mtb MenB inh: 3.1; AID504770: -1.45; Polio RdRp inh: 102.0; Mtb MbtI inh: 2.5

Results for COc1cc(OC)c(OC)cc1CN1CCN(c2cccc(C)c2C)CC1 ?
Mtb MenB inh: 4.1; AID504770: -0.3; Polio RdRp inh: 96.0; Mtb MbtI inh: -0.6

What do the screens show for `O=C(CSc1nnc(-c2ccoc2)c(-c2ccoc2)n1)c1ccc(N2CCCC2=O)cc1`?
Mtb MenB inh: 24.6; AID504770: 0.15; Polio RdRp inh: 97.0; Mtb MbtI inh: 21.0

What do the screens show for `O=C(c1cc2ccccc2o1)N(c1ccccn1)c1ccccn1`?
AID504770: -0.1; Polio RdRp inh: 105.0; Mtb MbtI inh: 7.8

What do the screens show for `O=c1c(=NNc2nn[nH]n2)c(=O)c2ccccc12`?
Mtb MenB inh: -474.0; AID504770: -1.45; Polio RdRp inh: -20.0*; Mtb MbtI inh: 16.4

What do the screens show for `CCOC(=O)c1[nH]c(=O)[nH]c1CSc1ccccn1`?
Mtb MenB inh: -6.0; AID504770: 0.2; Polio RdRp inh: 100.0; Mtb MbtI inh: 90.8*

What do the screens show for `NNC(=O)c1cc(=S)nc[nH]1`?
Mtb MenB inh: -34.7; AID504770: -1.3; Polio RdRp inh: 97.0; Mtb MbtI inh: 99.2*

Results for c1ccc(-c2noc(COc3cccc4ccccc34)n2)cc1 ?
Mtb MenB inh: -11.2; AID504770: -0.65; Polio RdRp inh: 101.0

Results for Cc1ccc(-c2csc(NC(=O)COC(=O)C3CC(=O)N(Cc4ccco4)C3)n2)cc1 (stereo unspecified) ?
Mtb MenB inh: -31.9; AID504770: -0.95; Polio RdRp inh: 98.0; Mtb MbtI inh: -28.0

How did CC(Sc1nnc(-c2cccc(Cl)c2)n1N)C(=O)NC1CCCCC1 (stereo unspecified) do in these assays?
Mtb MenB inh: -13.4; AID504770: 2.3; Polio RdRp inh: 111.0; Mtb MbtI inh: -8.1

What do the screens show for `CS(=O)(=O)Nc1ccc(Br)cc1`?
Mtb MenB inh: -0.8; AID504770: -0.95; Polio RdRp inh: 105.0

Results for O=C1c2cccc3c(N4CCCCC4)ccc(c23)C(=O)N1c1ccccn1 ?
Mtb MenB inh: 36.4*; AID504770: -0.25; Polio RdRp inh: 78.0; Mtb MbtI inh: -1.6

How did COc1ccc(/C=C2/C(=O)N(C)c3ccccc32)cc1 do in these assays?
Mtb MenB inh: -63.6; AID504770: 0.25; Polio RdRp inh: 100.0; Mtb MbtI inh: 17.1

Results for Nc1sc2c(c1C(=O)Nc1cccc(Cl)c1)CCCCC2 ?
Mtb MenB inh: -14.3; AID504770: 0.05; Polio RdRp inh: 104.0

How did Cn1c(N/C(=C\C(=O)c2cccs2)C(F)(F)F)nc2ccccc21 do in these assays?
AID504770: -2.7*; Polio RdRp inh: 105.0; Mtb MbtI inh: 7.7

Results for CCN(CC)C(CN)c1ccccc1 (stereo unspecified) ?
Mtb MenB inh: 14.1; AID504770: 1.15; Polio RdRp inh: 103.0; Mtb MbtI inh: 0.4

What do the screens show for `Cc1ccc(NC(=O)CC2SC(=NC(c3ccc(O)cc3)c3c(O)[nH]c(=O)[nH]c3=O)NC2=O)cc1` (stereo unspecified)?
Mtb MenB inh: -18.3; AID504770: -1.3; Polio RdRp inh: 97.0; Mtb MbtI inh: 21.1

What do the screens show for `CCOC(=O)c1c(NC(=O)c2ccc(S(=O)(=O)N3CCCC(C)C3)cc2)sc2c1CC(C)(C)NC2(C)C` (stereo unspecified)?
Polio RdRp inh: 102.0

How did O=C1OC(c2cccs2)=N/C1=C\c1cccc(F)c1 do in these assays?
AID504770: -0.2; Polio RdRp inh: 88.0*; Mtb MbtI inh: 95.1

How did Clc1ccc2c(c1)CCN2 do in these assays?
Mtb MenB inh: 36.3*; AID504770: -2.15; Polio RdRp inh: 100.0; Mtb MbtI inh: 27.1

How did C=CCN1C(=O)/C(=C\c2ccc(OC)cc2)C(=O)NC1=S do in these assays?
Mtb MenB inh: -159.7; AID504770: -0.8; Polio RdRp inh: 99.0; Mtb MbtI inh: 94.7*

How did CC(C)Oc1ccc(CNC(=O)c2cnc3sc(N4CCCC4)nn3c2=O)cc1 do in these assays?
Polio RdRp inh: 15.0*

How did S=c1[nH]nc(Cc2ccccc2)n1Cc1ccccc1 do in these assays?
Mtb MenB inh: -5.8; AID504770: 0; Polio RdRp inh: 103.0; Mtb MbtI inh: 61.6*!

What do the screens show for `CC1(C)CCC2=C(O1)c1ccccc1C(=O)C2=O`?
Mtb MenB inh: 8.2; Polio RdRp inh: 89.0*; Mtb MbtI inh: 2.4

How did CSc1nc(NC(N)=S)nc(NC(C)C)n1 do in these assays?
Mtb MenB inh: -30.0; AID504770: -0.4; Polio RdRp inh: 101.0; Mtb MbtI inh: 87.0*

What do the screens show for `CCOc1cc2c(cc1OCC)C1C(C(=O)NCCC(C)C)c3ccccc3C(=O)N1CC2` (stereo unspecified)?
Mtb MenB inh: -12.0; AID504770: -2.9*; Polio RdRp inh: 102.0; Mtb MbtI inh: 12.8

How did O=C(Cc1ccc(Cl)cc1)Nc1ccc2nn(-c3ccccc3)nc2c1 do in these assays?
Polio RdRp inh: 107.0

How did Cc1ccc(S(=O)(=O)c2ccc(C)cc2)cc1 do in these assays?
Mtb MenB inh: -9.8; AID504770: -0.75; Polio RdRp inh: 104.0; Mtb MbtI inh: -12.0

Results for O=C(CSc1nnc(-c2ccco2)c(-c2ccco2)n1)Nc1ccc(C(=O)O)cc1 ?
AID504770: 0.7

How did CCSc1nc2sc3c(c2c(=O)n1-c1ccccc1)CCN(C(C)=O)C3 do in these assays?
Mtb MenB inh: -1.6; AID504770: -0.6; Polio RdRp inh: 100.0; Mtb MbtI inh: -12.8

How did O=C(Nc1sc2c(c1C(=O)NCc1ccco1)CCC2)c1cccs1 do in these assays?
Mtb MenB inh: -5.1; AID504770: 0.3; Polio RdRp inh: 101.0; Mtb MbtI inh: 2.4

How did Cc1nc(C(=O)NC2(O)C(=O)c3ccccc3C2=O)cs1 do in these assays?
AID504770: -0.6

Results for O=C(NC1(O)C(=O)c2ccccc2C1=O)c1ccccc1 ?
Mtb MenB inh: 2.2; AID504770: -0.3; Polio RdRp inh: 67.0*; Mtb MbtI inh: -3.2

How did CC(=O)Nc1ccc(S(=O)(=O)N=S(C)(C)=O)cc1 do in these assays?
Mtb MenB inh: -1.9; AID504770: 0.35; Polio RdRp inh: 102.0; Mtb MbtI inh: -6.7

How did Clc1ccccc1C1SCC2Nc3ccccc3CN21 (stereo unspecified) do in these assays?
Mtb MenB inh: 70.5*; AID504770: -0.75; Polio RdRp inh: 105.0; Mtb MbtI inh: -4.8

Results for CSc1cccc(NC(=S)N(C)C)c1 ?
Mtb MenB inh: -57.3; AID504770: -1.05; Polio RdRp inh: 99.0; Mtb MbtI inh: 73.7*
